# From PubChem BioAssay (EPA / NIEHS)
# The source made the active and inactive calls. The calls were made as follows: active = hit-call score of the fitted dose curve at least 0.9, where 1 is the maximum; inactive = score below 0.9.
# How the values were obtained:
# [1] = ATG_CRE_CIS: Attagene CIS-FACTORIAL HepG2 Assay for human cAMP Responsive Element (CRE) binding protein 3 (AID 2282926); details: HepG2 CRE cis-reporter, Attagene multiplexed mRNA; actives raise or lower the signal
# Method in brief: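 Multiplexed transcription-unit reporters transfected into HepG2; 24 h dosing; RT-PCR/capillary electrophoresis fluorescence read-out; bidirectional fit vs DMSO.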
# [2] = target: CCAAT/enhancer-binding protein beta (Homo sapiens) (UniProt P17676); experiment: ATG_C_EBP_CIS: Attagene CIS-FACTORIAL HepG2 Assay for human CCAAT/Enhancer Binding Protein (C/EBP) beta (AID 2282927); details: HepG2 Attagene cis-factorial transcription factor reporter; actives raise or lower the signal
# Sequence of CCAAT/enhancer-binding protein beta (Homo sapiens) (P17676 whole entry, looked up): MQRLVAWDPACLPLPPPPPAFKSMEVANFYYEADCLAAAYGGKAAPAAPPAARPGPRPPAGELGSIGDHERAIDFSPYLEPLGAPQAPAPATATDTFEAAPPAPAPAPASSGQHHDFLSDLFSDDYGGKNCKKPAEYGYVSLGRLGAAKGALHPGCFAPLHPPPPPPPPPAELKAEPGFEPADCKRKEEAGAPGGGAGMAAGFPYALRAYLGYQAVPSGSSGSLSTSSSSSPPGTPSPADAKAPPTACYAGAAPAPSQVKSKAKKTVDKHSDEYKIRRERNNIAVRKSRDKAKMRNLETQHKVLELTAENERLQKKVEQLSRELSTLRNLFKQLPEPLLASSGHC
# Method in brief: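 RT-PCR/capillary electrophoresis fluorescence of reporter mRNA, 24 h post-dose, in HepG2 cells carrying transfected cis-promoter reporter units. Bidirectional curve fitting against DMSO baseline captures gain or loss of signal.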
# [3] = ATG_DR4_LXR_CIS: Attagene CIS-FACTORIAL HepG2 Assay for human Liver X Receptor (LXR), DR4 submotif (AID 2282929); details: HepG2 Attagene DR4 cis-reporter, mRNA transcription; actives raise or lower the signal
# Method in brief: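 Cells were transfected with multiple reporter transcription units, exposed to chemicals for 24 hours, then lysed for RNA. Reporter mRNA induction was measured by RT-PCR with capillary electrophoresis detection and fitted in both directions relative to DMSO.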
# [4] = target: Aryl hydrocarbon receptor (Homo sapiens) (UniProt P35869); experiment: ATG_Ahr_CIS: Attagene CIS-FACTORIAL HepG2 Assay for human Aryl Hydrocarbon Receptor (Ahr) (AID 2282930); details: HepG2 AhR cis-factorial reporter transcription; actives raise or lower the signal
# Sequence of Aryl hydrocarbon receptor (Homo sapiens) (P35869 whole entry, looked up): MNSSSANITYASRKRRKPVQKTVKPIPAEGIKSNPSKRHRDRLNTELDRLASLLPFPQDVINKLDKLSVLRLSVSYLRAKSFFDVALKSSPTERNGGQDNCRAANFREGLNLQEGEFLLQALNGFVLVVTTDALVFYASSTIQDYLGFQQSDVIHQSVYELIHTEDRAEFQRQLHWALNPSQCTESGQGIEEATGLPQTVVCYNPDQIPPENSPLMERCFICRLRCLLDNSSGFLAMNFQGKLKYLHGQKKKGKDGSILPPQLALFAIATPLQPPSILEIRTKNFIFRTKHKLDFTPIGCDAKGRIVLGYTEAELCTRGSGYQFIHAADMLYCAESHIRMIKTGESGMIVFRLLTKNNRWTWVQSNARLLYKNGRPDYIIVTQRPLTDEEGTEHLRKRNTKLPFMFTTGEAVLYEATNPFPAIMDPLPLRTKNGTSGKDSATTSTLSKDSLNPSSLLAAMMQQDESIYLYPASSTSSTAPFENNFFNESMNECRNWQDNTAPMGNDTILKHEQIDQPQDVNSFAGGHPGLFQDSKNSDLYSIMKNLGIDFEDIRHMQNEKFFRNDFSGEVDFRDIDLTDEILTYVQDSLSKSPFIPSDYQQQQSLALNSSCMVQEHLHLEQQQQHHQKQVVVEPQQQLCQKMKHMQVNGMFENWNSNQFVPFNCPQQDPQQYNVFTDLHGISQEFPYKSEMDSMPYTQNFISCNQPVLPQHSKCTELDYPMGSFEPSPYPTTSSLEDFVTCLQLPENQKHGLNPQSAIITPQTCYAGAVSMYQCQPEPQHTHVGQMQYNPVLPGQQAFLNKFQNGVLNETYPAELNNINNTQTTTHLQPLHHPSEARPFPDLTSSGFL
# Method in brief: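 HepG2 cells transiently transfected with cis-element-driven multiplexed reporter transcription units; endogenous transcription factor activity measured as reporter mRNA 24 h after dosing. RT-PCR, 6-FAM labelling, HpaI digestion, capillary electrophoresis; bidirectional fitting versus DMSO baseline.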
# [5] = ATG_AP_1_CIS: Attagene CIS-FACTORIAL HepG2 Assay for human Activator Protein 1 (AP-1) (AID 2282931); details: HepG2 Attagene cis-factorial AP-1 reporter mRNA; actives raise or lower the signal
# Method in brief: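 Endogenous transcription-factor activity in human HepG2 liver cells is read through a cis-promoter reporter transcript, sampled 24 h after dosing. Detection uses RT-PCR with capillary electrophoresis; values come from bidirectional fitting relative to DMSO.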
# [6] = ATG_AP_2_CIS: Attagene CIS-FACTORIAL HepG2 Assay for human Activator Protein 2 (AP-2) (AID 2282932); details: HepG2 AP-2 cis-reporter, Attagene transcription factor profiling; actives raise or lower the signal
# Method in brief: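 HepG2 cells were transiently transfected with multiple cis-promoter reporter transcription units and dosed for 24 h. Reporter mRNA was measured by RT-PCR with capillary electrophoresis fluorescence; bidirectional fits relative to DMSO baseline.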
# [7] = ATG_BRE_CIS: Attagene CIS-FACTORIAL HepG2 Assay for human Bone Morphogenetic Protein (BMP) Response Element (BRE) (AID 2282933); details: HepG2 BMP response element reporter, Attagene transcription factor profiling; actives raise or lower the signal
# Method in brief: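 A HepG2 multiplex reporter system measured inducible reporter mRNA 24 h post-dosing. Detection: RT-PCR, 6-FAM primer extension, HpaI digestion, capillary electrophoresis. Activity fitted bidirectionally relative to DMSO.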
# [8] = target: Retinoic acid receptor alpha (Homo sapiens) (UniProt P10276); experiment: ATG_DR5_RAR_CIS: Attagene CIS-FACTORIAL HepG2 Assay for human Retinoic Acid Receptor Alpha (RARE), DR5 submotif (AID 2282934); details: HepG2 Attagene cis-factorial RARE DR5 reporter, mRNA; actives raise or lower the signal
# Sequence of Retinoic acid receptor alpha (Homo sapiens) (P10276 whole entry, looked up): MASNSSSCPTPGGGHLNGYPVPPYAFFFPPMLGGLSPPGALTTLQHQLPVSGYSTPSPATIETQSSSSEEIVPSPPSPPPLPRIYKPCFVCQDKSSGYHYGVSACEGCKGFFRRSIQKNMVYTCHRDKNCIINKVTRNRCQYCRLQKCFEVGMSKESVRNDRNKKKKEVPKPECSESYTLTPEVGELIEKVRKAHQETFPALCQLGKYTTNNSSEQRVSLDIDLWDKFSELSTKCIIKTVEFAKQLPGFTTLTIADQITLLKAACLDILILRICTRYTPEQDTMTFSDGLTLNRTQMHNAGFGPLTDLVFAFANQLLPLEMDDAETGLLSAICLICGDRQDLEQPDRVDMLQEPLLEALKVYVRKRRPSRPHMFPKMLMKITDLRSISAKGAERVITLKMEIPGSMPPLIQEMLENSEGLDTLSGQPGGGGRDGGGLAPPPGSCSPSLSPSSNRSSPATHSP
# Method in brief: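 HepG2 cells transiently transfected with multiplexed reporter units under cis (DR5 RARE) promoters, so endogenous transcription factor activity is measured. After 24 h compound exposure, reporter mRNA is quantified by RT-PCR with fluorescent labelling and capillary electrophoresis; bidirectional fitting versus DMSO.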
# [9] = target: Transcription factor E2F1 (Homo sapiens) (UniProt Q01094); experiment: ATG_E2F_CIS: Attagene CIS-FACTORIAL HepG2 Assay for human E2F Transcription Factor 1 (AID 2282935); details: HepG2 Attagene cis-reporter, E2F reporter RNA transcripts; actives raise or lower the signal
# Sequence of Transcription factor E2F1 (Homo sapiens) (Q01094 whole entry, looked up): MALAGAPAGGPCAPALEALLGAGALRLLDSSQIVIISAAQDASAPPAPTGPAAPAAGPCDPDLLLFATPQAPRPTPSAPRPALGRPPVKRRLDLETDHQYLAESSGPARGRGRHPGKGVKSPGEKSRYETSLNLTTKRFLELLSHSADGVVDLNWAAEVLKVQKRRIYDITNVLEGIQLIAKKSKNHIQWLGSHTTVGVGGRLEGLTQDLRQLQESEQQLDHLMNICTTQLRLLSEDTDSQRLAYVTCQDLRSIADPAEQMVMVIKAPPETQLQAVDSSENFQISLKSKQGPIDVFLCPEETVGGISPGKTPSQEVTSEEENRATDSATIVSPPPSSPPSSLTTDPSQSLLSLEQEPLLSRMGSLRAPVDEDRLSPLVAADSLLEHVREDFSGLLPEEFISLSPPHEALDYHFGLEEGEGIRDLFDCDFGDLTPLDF
# Method in brief: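 HepG2 cells transiently transfected with multiplexed cis-element reporter units, dosed for 24 h. Reporter mRNA measured by RT-PCR, 6-FAM primer-extension labeling, HpaI digestion and capillary electrophoresis; bidirectional fit versus DMSO baseline.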
# [10] = ATG_E_Box_CIS: Attagene CIS-FACTORIAL HepG2 Assay for human Enhancer Box (E-box) (AID 2282936); details: HepG2 E-box cis-reporter transcription, actives raise or lower the signal
# Method in brief: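 HepG2 cells transiently transfected with multiplexed cis-element reporter units sensing endogenous transcription factor activity; 24 h compound exposure. Reporter mRNA measured by RT-PCR, 6-FAM primer extension, HpaI digestion and capillary electrophoresis; bidirectional fit versus DMSO.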
# [11] = ATG_M_61_CIS: Attagene CIS-FACTORIAL HepG2 Assay for M61 Transcription Factor (Internal Marker) (AID 2282937); details: HepG2 Attagene CIS-FACTORIAL M61 internal marker reporter; actives raise or lower the signal
# Method in brief: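 Cells were transfected with reporter units under cis-regulatory promoters, treated with chemicals for 24 h, then lysed for RNA. Reporter transcripts were quantified by RT-PCR and capillary electrophoresis, and activity was fitted bidirectionally against DMSO.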
# [12] = ATG_EGR_CIS: Attagene CIS-FACTORIAL HepG2 Assay for human Early Growth Response 1 (EGR1) (AID 2282938); details: HepG2 Attagene CIS-FACTORIAL EGR reporter mRNA; actives raise or lower the signal
# Method in brief: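 Endogenous TF activity in HepG2 liver cells was gauged through cis-promoter reporter constructs transiently transfected. After 24 h dosing, reporter mRNA was quantified by RT-PCR and capillary electrophoresis, and curves fitted in both directions versus DMSO.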
# [13] = ATG_M_19_CIS: Attagene CIS-FACTORIAL HepG2 Assay for M19 Transcription Factor (Internal Marker) (AID 2282939); details: HepG2 Attagene CIS-FACTORIAL M19 internal marker reporter; actives raise or lower the signal
# Method in brief: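 Chemical-treated HepG2 (24 h) with MRTU constructs; reporter transcripts detected by fluorescent RT-PCR fragment analysis on capillary electrophoresis. Internal background marker, DMSO as baseline.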
# [14] = ATG_ERE_CIS: Attagene CIS-FACTORIAL HepG2 Assay for Estrogen Response Element (ERE) (AID 2282940); details: HepG2 ERE cis-reporter, Attagene RNA transcript; actives raise or lower the signal
# Method in brief: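 Human liver cells (HepG2) bearing transiently transfected, promoter-regulated reporter units were exposed 24 h. Reporter mRNA induction was detected by capillary electrophoresis of labelled RT-PCR products and fitted bidirectionally to DMSO.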
# [15] = ATG_Ets_CIS: Attagene CIS-FACTORIAL HepG2 Assay for human Erythroblast Transformation Specific (ETS) (AID 2282941); details: HepG2 ETS cis-reporter transcription, actives raise or lower the signal
# Method in brief: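 HepG2 cells transiently transfected with cis-promoter reporter transcription units were dosed for 24 h; reporter mRNA was measured by RT-PCR, 6-FAM primer extension, HpaI digestion and capillary electrophoresis, with bidirectional fitting against DMSO baseline.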
# [16] = ATG_FoxO_CIS: Attagene CIS-FACTORIAL HepG2 Assay for human Forkhead box O (FoxO) (AID 2282943); details: HepG2 Attagene cis-reporter, FoxO element, mRNA; actives raise or lower the signal
# Method in brief: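 HepG2 cells transiently transfected with cis-promoter-driven multiple reporter transcription units; 24 h after chemical dosing, reporter mRNA quantified by RT-PCR, fluorescent primer extension, HpaI digestion and capillary electrophoresis. Bidirectional fitting versus DMSO baseline.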
# [17] = ATG_GLI_CIS: Attagene CIS-FACTORIAL HepG2 Assay for human Zinc Finger Protein GLI1 (AID 2282945); details: HepG2, Attagene cis-factorial reporter mRNA, GLI element; actives raise or lower the signal
# Method in brief: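 HepG2 cells transiently transfected with cis-promoter multiplexed reporter units report endogenous transcription factor activity. After 24 h chemical exposure, reporter mRNA was quantified by RT-PCR, 6-FAM labelling, HpaI digestion and capillary electrophoresis, with bidirectional fitting against DMSO.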
# [18] = target: Hepatocyte nuclear factor 3-beta (Homo sapiens) (UniProt Q9Y261); experiment: ATG_FoxA2_CIS: Attagene CIS-FACTORIAL HepG2 Assay for human Forkhead box A2 (FOXA2) (AID 2282942); details: HepG2 cis-reporter transcription factor activity, 24 h; actives raise or lower the signal
# Sequence of Hepatocyte nuclear factor 3-beta (Homo sapiens) (Q9Y261 whole entry, looked up): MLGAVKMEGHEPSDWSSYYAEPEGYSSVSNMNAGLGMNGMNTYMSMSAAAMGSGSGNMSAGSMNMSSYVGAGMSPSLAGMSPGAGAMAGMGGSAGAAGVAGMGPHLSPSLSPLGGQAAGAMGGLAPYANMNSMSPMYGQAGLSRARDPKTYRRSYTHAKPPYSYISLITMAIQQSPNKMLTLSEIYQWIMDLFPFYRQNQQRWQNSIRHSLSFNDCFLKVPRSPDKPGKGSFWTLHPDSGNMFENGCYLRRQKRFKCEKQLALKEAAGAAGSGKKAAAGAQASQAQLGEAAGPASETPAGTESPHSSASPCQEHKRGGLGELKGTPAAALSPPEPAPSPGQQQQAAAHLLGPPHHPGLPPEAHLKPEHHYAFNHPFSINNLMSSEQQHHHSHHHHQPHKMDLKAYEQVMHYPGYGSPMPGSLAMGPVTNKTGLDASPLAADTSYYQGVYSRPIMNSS
# Method in brief: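 Endogenous transcription factor activity was read in HepG2 cells carrying transiently transfected cis-promoter reporter units. After 24 h dosing, reporter mRNA was quantified by RT-PCR and capillary electrophoresis, and values fitted bidirectionally versus DMSO.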
# [19] = ATG_GATA_CIS: Attagene CIS-FACTORIAL HepG2 Assay for human GATA Binding Protein (AID 2282944); details: HepG2 GATA cis-element reporter, Attagene multiplex mRNA; actives raise or lower the signal
# Method in brief: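 Transfected cis-reporter HepG2 cells were treated with chemicals for 24 hours. Total RNA was then converted to cDNA, amplified with reporter-specific primers and analysed by fluorescent capillary electrophoresis, using DMSO-treated wells as baseline.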
# [20] = ATG_CMV_CIS: Attagene CIS-FACTORIAL HepG2 Assay for human CMV (Internal Marker) (AID 2282928); details: HepG2 CMV promoter reporter, transcription factor profiling; actives raise or lower the signal;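 also: endpoint acts as a background internal control marker rather than a target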
# Method in brief: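 HepG2 cells transiently transfected with multiple cis-regulated reporter units; 24 h compound exposure. Reporter mRNA quantified by RT-PCR, 6-FAM primer-extension labeling, HpaI digestion and capillary electrophoresis; bidirectional fitting against DMSO baseline.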
smiles,measurement,setting,value
COc1ccc(-c2coc3cc(O)ccc3c2=O)cc1,outcome,[1],inactive
same,outcome,[2],inactive
same,outcome,[3],inactive
same,AC50,[4],20 µM (active)
same,outcome,[5],inactive
same,outcome,[6],inactive
same,outcome,[7],inactive
same,outcome,[8],inactive
same,outcome,[9],inactive
same,outcome,[10],inactive
same,outcome,[11],inactive
same,outcome,[12],inactive
same,outcome,[13],inactive
same,AC50,[14],2.23 µM (active)
same,outcome,[15],inactive
same,outcome,[16],inactive
same,outcome,[17],inactive
c1c[nH]cn1,outcome,[1],inactive
same,outcome,[2],inactive
same,outcome,[3],inactive
same,outcome,[4],inactive
same,outcome,[5],inactive
same,outcome,[6],inactive
same,outcome,[7],inactive
same,outcome,[8],inactive
same,outcome,[9],inactive
same,outcome,[10],inactive
same,outcome,[12],inactive
same,outcome,[13],inactive
same,outcome,[14],inactive
same,outcome,[15],inactive
same,outcome,[18],inactive
same,outcome,[16],inactive
same,outcome,[19],inactive
same,outcome,[17],inactive
c1ccc(-c2ccccn2)nc1,outcome,[1],inactive
same,outcome,[2],inactive
same,outcome,[4],inactive
same,outcome,[6],inactive
same,outcome,[7],inactive
same,outcome,[8],inactive
same,outcome,[9],inactive
same,AC50,[10],61.2 µM (active)
same,outcome,[11],inactive
same,outcome,[12],inactive
same,outcome,[13],inactive
same,outcome,[14],inactive
same,outcome,[15],inactive
same,outcome,[18],inactive
same,outcome,[16],inactive
same,outcome,[19],inactive
CCN(CC#N)c1cccc(C)c1,outcome,[1],inactive
same,outcome,[2],inactive
same,outcome,[3],inactive
same,outcome,[5],inactive
same,outcome,[6],inactive
same,outcome,[7],inactive
same,outcome,[8],inactive
same,outcome,[9],inactive
same,outcome,[10],inactive
same,outcome,[11],inactive
same,outcome,[12],inactive
same,outcome,[13],inactive
same,outcome,[14],inactive
same,outcome,[15],inactive
same,outcome,[16],inactive
same,outcome,[19],inactive
same,outcome,[17],inactive
Cc1cccc(N)n1,outcome,[1],inactive
same,outcome,[2],inactive
same,outcome,[3],inactive
same,outcome,[4],inactive
same,outcome,[5],inactive
same,outcome,[6],inactive
same,outcome,[7],inactive
same,outcome,[8],inactive
same,outcome,[9],inactive
same,outcome,[10],inactive
same,outcome,[12],inactive
same,outcome,[13],inactive
same,outcome,[14],inactive
same,outcome,[15],inactive
same,outcome,[18],inactive
same,outcome,[16],inactive
same,outcome,[19],inactive
O=C(c1ccccc1)C1CCC1,outcome,[1],inactive
same,outcome,[2],inactive
same,outcome,[20],inactive
same,outcome,[5],inactive
same,outcome,[6],inactive
same,outcome,[7],inactive
same,outcome,[8],inactive
same,outcome,[9],inactive
same,outcome,[10],inactive
same,outcome,[11],inactive
same,outcome,[12],inactive
same,outcome,[13],inactive
same,outcome,[14],inactive
same,outcome,[15],inactive
same,outcome,[18],inactive
same,outcome,[16],inactive
same,outcome,[19],inactive
same,outcome,[17],inactive
CC(=O)C=CC1C(C)=CCC(C)C1(C)C (stereo not given),outcome,[1],inactive
same,outcome,[2],inactive
same,outcome,[3],inactive
same,outcome,[4],inactive
same,outcome,[5],inactive
same,outcome,[7],inactive
same,outcome,[8],inactive
same,outcome,[9],inactive
same,outcome,[10],inactive
same,outcome,[11],inactive
same,outcome,[12],inactive
same,outcome,[13],inactive
same,outcome,[14],inactive
same,outcome,[15],inactive
same,outcome,[18],inactive
same,outcome,[16],inactive
same,outcome,[19],inactive
same,outcome,[17],inactive
O=c1c2ccccc2oc2ccccc12,outcome,[1],inactive
same,outcome,[2],inactive
same,outcome,[3],inactive
same,outcome,[4],inactive
same,outcome,[5],inactive
same,outcome,[7],inactive
same,outcome,[9],inactive
same,outcome,[10],inactive
same,outcome,[12],inactive
same,outcome,[13],inactive
same,AC50,[14],26.4 µM (active)
same,outcome,[15],inactive
same,outcome,[18],inactive
same,outcome,[16],inactive
